Results as given in ChEMBL document CHEMBL4513216, “Probing the Open Global Health Chemical Diversity Library for Multistage-Active Starting Points for Next-Generation Antimalarials” (ACS Infect Dis, 2020).
About 2,700 (4%) of roughly 68,000 compounds showed an effect of 50% or more. What follows is part of a selection rich in strong results, with near analogues and random picks from the rest.

Test system: Plasmodium berghei
Assay: Screen against P. berghei liver stage (PbLuc), transformed with Luciferase, at 2uM
Assay type: functional, HepG2
Conditions: tested at 2 uM

SMILES	INHIBITION [%]
Cc1ccccc1CN1CCC(NCC2CNc3ccnn3C2)CC1 (stereo not given)	-4.7
CNc1[nH]nc(N)c1NC(=O)c1ccccc1	-11.22
Cc1nc(CN2CCCN(C(=O)c3c(C)noc3C)CC2)cs1	3.38
CS(=O)(=O)N[C@@H]1CCN(Cc2cccnc2)[C@H]1Cc1ccccc1	7.26
O=C(C1CCCN(CCc2ccc3c(c2)CCO3)C1)N1CCCC1 (stereo not given)	-0.62
CC(C)n1cnc2c1C(C(=O)N1CCCC1)N(S(C)(=O)=O)CC2 (stereo not given)	29.19
Cc1ccc(CN2C[C@H](OCC3CCOCC3)[C@H]3COC[C@H]32)o1	18.32
CCCc1nnsc1C(=O)N1CCCC1(C)C(=O)N1CCOCC1 (stereo not given)	5.76
CCN1CCC(CC(=O)NCCc2nc(C)cc(C)n2)CC1	3.4
Cc1ccnc(SCC(=O)Nc2csc3nc(=O)c(C)nn23)n1	35.42
Cc1ccc2c(c1)N(C(=O)C1CCCOC1)CCC2 (stereo not given)	-13.38
Cc1cc(N2CCCC2c2nnc3n2CCCCC3)nc(N)n1 (stereo not given)	38.89
COc1ccccc1CNC(C)c1ccc(-n2ccnc2)cc1 (stereo not given)	18.85
COc1cc2[nH]c(=O)c(CN3CCCC3C)cc2c(OC)c1OC (stereo not given)	-5.51
Cc1cc(C)nc(NCCCC(=O)NCCn2ccc3ccccc32)n1	-12.76
c1cncc(C2COC3(CCN(Cc4ccsc4)CC3)C2)c1 (stereo not given)	32.85
CCCn1nccc1C(=O)N1CCN(C2CCc3ccccc3C2)CC1 (stereo not given)	57.85
CSCC(C)(O)CNS(=O)(=O)c1cccc(Cl)c1 (stereo not given)	56.89
CC(C)N1CCC(CNCc2c[nH]nc2C(C)(C)C)C1 (stereo not given)	66.97
Cc1nn(CCC(=O)NC2CCCOC2)c(C)c1C (stereo not given)	-3.15
Fc1cccnc1O[C@@H]1CN(Cc2ccco2)[C@@H]2CCCO[C@@H]21	-8.22
CN1CCN(c2ccccc2NC(=O)NCCc2ccccc2)CC1	-10
CN(C)C(=O)c1n[nH]c2c1CN(Cc1nccs1)CC2	-8.84
CC(C)NC(=O)[C@@H]1C[C@@H](N)CN1C(=O)c1cc2c([nH]c1=O)CCCC2	31.65
O=C(Nc1nncs1)NC1CCCc2c1cnn2CCO (stereo not given)	8.27
CCc1ncc(C(=O)N2CCCN(C3CCCCC3)CC2)cn1	-35.1
c1ncn(CC2CN(Cc3nc(C4CC4)no3)CCO2)n1 (stereo not given)	60.64

SMILES	INHIBITION [%]
CS(=O)(=O)N1CCC(NC(=O)COc2ccc(Cl)cc2)CC1	54.86
COc1ccc(F)cc1C(=O)N1CCCC(CNS(C)(=O)=O)C1 (stereo not given)	-42.84
Cc1n[nH]c(C2CN(CC(=O)NCCC3=CCCCC3)CCO2)n1 (stereo not given)	1.27
CCC(=O)CNC(=O)CCn1nc2ccccn2c1=O	-12.95
Cc1ncc(CN2CCN(C(=O)N(C)C)[C@@H]3CS(=O)(=O)C[C@@H]32)cn1	55.99
Cc1nc2ccccc2nc1NCc1cccc(OCC2CCCO2)c1 (stereo not given)	17.25
Cc1sc(-n2cnnn2)c(C(=O)NC(C)C)c1C	-21.53
N#CCCCOc1cccc(CN2CCCC2c2ccc[nH]2)c1 (stereo not given)	-61.99
O=C1CC(NS(=O)(=O)c2ccc(Cl)cc2)CN1 (stereo not given)	87.53
CCCN(CCC)C1(Cc2cc(-c3cccc(O)c3)on2)COC1	50.72
Cc1cc(NC(=O)N(CCC#N)CCCN(C)C)ccc1F	-11.32
Cn1cc(C2CCCN2Cc2csc(Cc3ccccc3)n2)cn1 (stereo not given)	3.48
Cc1noc(C)c1CN1C[C@@H]2COC[C@H](C(=O)N3CCCCO3)[C@@H]2C1	-60.98
Cc1cn(CCn2ccnc2-c2sccc2C)nn1	59.08
CCc1ccc(NS(=O)(=O)C=c2[nH]c(=O)n3cccc3c2=O)cc1	-1.14
Cc1ccc(C(=O)N2C[C@H]3CCC[C@@]3(COCc3cccnc3)C2)s1	-5.01
Cc1noc(Cl)c1CCC(=O)N1CCN(CC(C)(C)O)CC1	21.89
COC(=O)c1ccc(CN(C)C(=O)c2cnsn2)cc1	-18.04
O=C(CC[C@@H]1CCCN2CCCC[C@H]12)NCCc1nc(O)cc(O)n1	51.77
CCN1CCCC1CNCc1cc2cc3c(cc2[nH]c1=O)OCCO3 (stereo not given)	16.87
COCCC1(C(=O)O)CCCN(Cc2cc3c(cc2C)OCO3)C1 (stereo not given)	-48.91
Cn1c(C(=O)N2CC[C@@]3(O)CCCC[C@H]3C2)cc2ccccc21	5.04
CN(CCOCC1CC1)C(=O)Nc1ccc(C#N)c(Cl)c1	-47.52
CCN(Cc1ccccc1)C(=O)CN1CCCC(Cn2cncn2)C1 (stereo not given)	33.16
O=C1CC[C@H]2CN(Cc3cccnc3)CC[C@H]2N1CCc1c[nH]cn1	50.94
COCC(=O)N1CCCCC1c1ccnc(Nc2cnccn2)n1 (stereo not given)	11.55
Cc1ccc(NC(=O)C2CSCN2C(=O)c2cnccn2)c(C)c1 (stereo not given)	51.21

SMILES	INHIBITION [%]
CCN1CCO[C@@H]2CN(C(=O)NCc3ccccc3)CC[C@@H]2C1	0.15
Cc1nc(C)n(CC2CCCCN2CC(=O)Nc2cc(C)on2)n1 (stereo not given)	64.16
Cn1cnnc1SCC(=O)N1C[C@@H]2CC[C@H]1CN(Cc1cccnc1)C2	12.74
CN(C)c1nc(NCCc2cnccn2)ncc1F	44.19
CC(C)(C)CN1CCC(c2nnc(Cn3ccnc3)n2C2CC2)CC1	-13.72
c1csc(CN2Cc3nccn3CC(Cn3cncn3)C2)c1 (stereo not given)	54.62
CC(NCC1CCN(CCO)CC1)c1ccc(C(F)(F)F)cc1 (stereo not given)	55.39
Cc1cnn(CCNCC(O)COc2ccc(Cl)cc2Cl)c1 (stereo not given)	23.94
CC(C)N1[C@H](CN2CCCC2)C[C@@H]2CN(Cc3ccoc3)CC[C@@H]21	1.92
CC(C)c1nn(CC(=O)N2CCCC2)c(=O)c2c1cnn2C(C)(C)C	-10.09
CN1CCC(N(C)C(=O)CSc2ccc(F)c(F)c2)C1=O (stereo not given)	-15.11
Cn1c(CNc2c(F)cccc2-n2cccn2)cc(=O)n(C)c1=O	32.14
CC(C(=O)N1CCc2sccc2C1)N1CCC(S(N)(=O)=O)CC1 (stereo not given)	44.37
COCCOCC(=O)Nc1cc(C)ccc1F	12.56
CCc1nnc(CSc2ccccn2)o1	-9.88
c1ccc(-c2cc(CN3C[C@H]4CC[C@@H](C3)N(CC3CCC3)C4)on2)cc1	34.16
CCc1ccccc1CN1CC[C@@H](NC(=O)c2cccnc2)[C@H](O)C1	-44.59
CCN(CC)CCN(C)c1nc(-c2ccc(Cl)cc2)nc2c1CNC2	81.59
NC1CCC(Nc2nccc(CCC(F)(F)F)n2)CC1 (stereo not given)	2.17
CC(C)N1CCOCC2(CCCN(C(=O)c3cncn3C)C2)C1 (stereo not given)	9.1
COCc1nc2cc(NCc3ncc[nH]3)ccc2o1	12.94
Cc1cc(F)ccc1N1CCC(N2C[C@@H](CN(C)C)[C@@H](CO)C2)CC1	35.54
CC(C)C(C(=O)N1CCCN(c2cccnn2)CC1)n1cncn1 (stereo not given)	-0.6
Cc1noc(C)c1CCC(=O)N1CCCC(n2ccnc2C)C1 (stereo not given)	11.18
COc1ccccc1C(=O)N1CCC(Oc2ccc(C#N)cn2)CC1	64.74
Cc1cc(-c2cc(C3CCOC3)c(C#N)c(N)n2)ccc1Cl (stereo not given)	21.33
CN1C(=O)Cc2cc(-c3csc(CCN4CCOC4=O)n3)ccc21	-35.62

SMILES	INHIBITION [%]
N#Cc1cccc(N2CCC3(CCC(=O)N(CC(N)=O)C3)CC2)n1	-30.57
Cc1nn(CC(C)C)c(N(C)C)c1CNCc1ccnn1C	9.97
COc1ccc(OCc2cc(C(=O)N3CC=CC3)n[nH]2)c(Cl)c1	27.77
CC(C)Oc1ccc(CSc2nnc(CN3CCCC3=O)o2)cc1	0.63
Cc1ccc(NC(=O)C2CSCN2C(=O)c2ccncc2)c(C)c1 (stereo not given)	11.95
CCn1nc(C)cc1C(=O)N1C[C@@H](CN(C)C)[C@@H](CO)C1	31.31
CN(C)C1CCN(C(=O)NCc2ccccc2Cn2cncn2)CC1	9.05
Cc1ccc(-c2cc(N)c(=O)n(CC(=O)NCC3CC3)n2)s1	36.17
CCS(=O)(=O)c1ccc2oc([C@H]3CCN(Cc4ccncc4)C3)nc2c1	61.7
CC(C)N1CCCC(C(=O)N2CCN(c3nsc4ccccc34)CC2)C1 (stereo not given)	-52.08
CNc1nc(C)cc(NC2CCCN(C3Cc4ccccc4C3)C2)n1 (stereo not given)	58.03
O=C1NCCN(Cc2cccnc2)C1CC(=O)N1CCc2n[nH]cc2C1 (stereo not given)	-3.25
Cc1ccccc1CN1CCN(Cc2nccn2C)CC1	20.28
CCN(CC)C(=O)c1ccc(COc2ccccc2C#N)o1	9.54
CCN1CC2(CC1=O)CN(C(=O)c1cccs1)CCN(C(=O)N(C)C)C2 (stereo not given)	-48.39
CN(C)CCN1CCc2ncc(CN(C)Cc3ccco3)n2CC1	52.05
O=C(Nc1ncn(CC(=O)N2CCCCCC2)n1)C1CCCO1 (stereo not given)	53.03
CNc1[nH]nc(N)c1C(=O)Nc1ccccc1	0.86
CC(C)(CNc1ccc(S(=O)(=O)C(F)F)cc1)N1CCOCC1	5.02
c1ccc(C2CCCCN2Cc2nc(-c3cnccn3)no2)nc1 (stereo not given)	6.92
CN(Cc1ccco1)Cc1cnc2n1CCN(c1ncccn1)CC2	-6.14
OC1CCN(Cc2c(-c3ccco3)[nH]c3ncccc23)CC1	8.09
COc1ncccc1C(=O)N1CCC(Nc2ccc(C)nn2)CC1	62.13
COCC(=O)N1CCCN(Cc2c(C)nc3ccc(Cl)cn23)CC1	12.43
